Screening data (PubChem)
The list is not random: actives were taken first. Their share in the collection is about 2.8%.
HTT aggregate = mutant huntingtin aggregation inhibition; PC12 HttQ103-GFP aggregates, Acumen cytometry, 40 h; Potency, µM (highest dose often 46.1 µM), most hits filed as inhibitors; 1.1% of 220,000 active; AID 1688; also: nearly all actives have a fitted effect of over 60% in size
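Aggregates are detected as GFP objects 1–25 µm with signal 6 STDEV over background in lysates of induced PC12 cells. These carry Huntingtin exon 1 with 103 glutamines fused to GFP under an ecdysone promoter; compounds titrated.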
HTT cytoprotect = cytoprotection in Huntington HTT-Q103 PC12 cell model; Potency, µM (top dose mostly 56.4 µM), most hits filed as activators; PC12 HTT-Q103 induced, cytoprotection, ATP luminescence, 40 h; 0.14% of 230,000 active; also: nearly all actives have a fitted effect of over 45% in size
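PC12 cells stably carrying ecdysone-inducible Htt exon 1 (Q103)–GFP were induced with 100 nM tebufenozide (final) alongside library compounds in a dose series. Cytoprotection was scored as retained ATP by ATPlite luminescence.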
ATXN2 expr inh = ATXN2 expression inhibition; HEK-293 ATXN2-luciferase reporter, luminescence, 24 h; Potency, µM (series often up to 57 µM), actives largely listed as inhibitors; 0.72% of 360,000 active; also: nearly all actives have a fitted effect of over 55% in size
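ATXN2-luciferase reporter cells (luciferase flanked by upstream and downstream ATXN2 gene portions) were treated 24 h at 37 °C with compounds at up to 57 uM. SteadyGlo luminescence gave expression; GF-AFC fluorescence gave viability.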
TGFb SMAD3 inh = blocks TGF-b signaling. HepG2 CAGA-GFP TGF-b/SMAD3 reporter, GFP fluorescence, 18 h; TGF-beta stimulated, 500 pg/mL final. Potency, µM (titrated, usually from 46.1 µM), actives largely listed as inhibitors. 1.2% of 410,000 active. AID 588855; also: nearly all actives have a fitted effect of over 65% in size
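First, reporter cells (HEPG2 CAGA-GFP) rested 2 h at 37 degrees C. Next, compounds were pinned in and TGF-beta added to 500 pg/mL final. After 18 h, GFP was imaged per cell and summed per well.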
HepG2 tox = counter-screen for TGF-b inhibitors: cytotoxicity in HepG2 cells; Potency, µM (titrated, usually from 46.1 µM), actives largely listed as cytotoxic; HepG2 CAGA-GFP viability, ATP luminescence, 18 h; 0.76% of 410,000 active
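HepG2 CAGA-GFP cells (1000/well, DMEM with 1% FBS) received compound, then TGF-beta at 500 pg/mL final, and were incubated 18 hours at 37 degrees C. Viability was read by CellTiter-Glo luminescence. Media-only wells were set as complete cell-killing and DMSO as no toxicity.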
ATXN viability = cell viability loss in ATXN counter-screen. S2 cells (HEK-293 line with an ATXN2-luciferase reporter) viability, CellTiter-Fluor protease fluorescence, 24 h. 0.49% of 400,000 active. Potency, µM (top dose mostly 56.7 µM), hits mostly cytotoxic; also: nearly all actives have a fitted effect of over 40% in size
Large screens that a line does not name were inactive. Calls follow the shape of the dose curve; as a rule, active = well fitted curve in the direction sought with a large enough effect; inconclusive = small, poorly fitted or top-dose-only effect, or another doubt; inactive = no such curve, though single readings can be large; an effect the other way counts as inactive or inconclusive.

CNc1ccc(/C=C2\C=Cc3ccccc32)cc1I	none (no result: HTT aggregate, HTT cytoprotect, ATXN2 expr inh, ATXN viability)
C[C@@H](C(=O)O)c1ccc(C[C@@H]2CCCC2=O)cc1	none (no result: HTT aggregate, ATXN2 expr inh, TGFb SMAD3 inh, HepG2 tox, ATXN viability)
Cc1cc(C)cc(NS(=O)(=O)c2ccc3c(c2)CCCN3C(=O)C2CCC2)c1	ATXN2 expr inh inconclusive, TGFb SMAD3 inh inconclusive, ATXN viability 25.1µM (no result: HTT aggregate, HTT cytoprotect)
O=C(O)CCNc1cc(N2CCc3ccccc3CC2)nc(-c2ccccn2)n1	none (no result: HTT aggregate, HTT cytoprotect, TGFb SMAD3 inh, HepG2 tox, ATXN viability)
O=C(C[n+]1ccccc1Cl)c1ccc(Br)cc1	none (no result: HTT aggregate, HTT cytoprotect, ATXN2 expr inh, ATXN viability)
COc1cccc(-c2cc(NC=O)c3ncc(-c4ccc(C(C)=O)cc4)n3c2)c1	ATXN2 expr inh inconclusive, TGFb SMAD3 inh 18µM (no result: HTT aggregate, HTT cytoprotect)
COc1ccc(C2=C(C)C(=NCCCN3CCN(c4cc(C)ccc4C)CC3)NS2(=O)=O)cc1	TGFb SMAD3 inh inconclusive, HepG2 tox 10µM (no result: HTT aggregate, HTT cytoprotect, ATXN2 expr inh, ATXN viability)
O=C(CCS(=O)(=O)c1ccccc1)N(Cc1cccnc1)c1nc2c(Cl)cccc2s1	TGFb SMAD3 inh 3.98µM (no result: HTT aggregate, HTT cytoprotect, ATXN2 expr inh, ATXN viability)
COC(=O)CC(NC1CCN(c2nc(C)c3cc4c(cc3n2)CCC4)CC1)C(=O)OC (stereo not drawn)	none (no result: HTT aggregate, HTT cytoprotect, ATXN2 expr inh, TGFb SMAD3 inh, HepG2 tox)
COc1ccc(Cn2nnnc2CN2CCC(c3nc4ccccc4s3)CC2)cc1	none
OC1C(Br)=Cc2ccccc21 (stereo not drawn)	none (no result: HTT aggregate, HTT cytoprotect, ATXN2 expr inh, ATXN viability)
Cc1cccc2sc(N(Cc3cccnc3)C(=O)CCOc3ccccc3)nc12	TGFb SMAD3 inh inconclusive (no result: HTT aggregate, HTT cytoprotect, ATXN2 expr inh, ATXN viability)
COc1cccc(-c2cnc3c(NC=O)cc(-c4ccccc4)cn23)c1	TGFb SMAD3 inh 8.9µM (no result: HTT aggregate, HTT cytoprotect)
CN(C)NC1=CC(=[N+]2CCCC2)CC(C)(C)C1	none
COc1cc(Nc2nc(SCC(=O)c3ccc(Br)cc3)nc3ccccc23)cc(OC)c1	TGFb SMAD3 inh inconclusive, HepG2 tox 10µM (no result: HTT aggregate, HTT cytoprotect, ATXN2 expr inh, ATXN viability)
C[C@H](CO)N1C[C@H](C)[C@H](CN(C)CC2CCCCC2)Oc2ccc(NS(=O)(=O)c3ccc(F)cc3)cc2CC1=O	ATXN2 expr inh inconclusive, TGFb SMAD3 inh inconclusive, ATXN viability 28µM (no result: HTT aggregate, HTT cytoprotect)
C#Cc1cccc(Nc2nc(NCc3ccccc3OC)nc3ccsc23)c1	ATXN2 expr inh 20µM, TGFb SMAD3 inh 11.2µM, ATXN viability 20µM (no result: HTT aggregate, HTT cytoprotect)
N#CCCn1cc(/C=C2\NC(=S)N(c3ccccc3)C2=O)c(-c2ccc(-c3ccccc3)cc2)n1	HTT aggregate inconclusive, ATXN2 expr inh inconclusive, TGFb SMAD3 inh 10µM, ATXN viability inconclusive
COc1ccc(C(=O)COC(=O)CCS(=O)(=O)c2ccc(C)cc2)c(OC)c1	none (no result: HTT aggregate, HTT cytoprotect)
Nc1ccc(N=Nc2ccccc2O)c(N)c1	TGFb SMAD3 inh inconclusive (no result: HTT aggregate, HTT cytoprotect)
CCCCCCCCCCCCCCCC[N+](C)(C)CCl	TGFb SMAD3 inh inconclusive, ATXN viability inconclusive (no result: HTT aggregate, HTT cytoprotect)
c1ccc(Nc2nc(-c3cccnc3)nc3ccccc23)cc1	none (no result: HTT aggregate, ATXN2 expr inh, TGFb SMAD3 inh, HepG2 tox, ATXN viability)
Cc1ccc(C(=O)N/N=C\c2ccc(-c3ccc(Cl)c(Cl)c3)o2)cn1	ATXN2 expr inh inconclusive, TGFb SMAD3 inh 11.2µM, ATXN viability inconclusive
O=C(C1=C[C@H](C2CCCCC2)C[C@H](OCc2ccc(CO)cc2)O1)N1CCN(Cc2ccc3c(c2)OCO3)CC1	ATXN2 expr inh inconclusive, TGFb SMAD3 inh inconclusive, ATXN viability inconclusive
O=C(c1cccs1)N(Cc1cccnc1)c1nc2c(Cl)cccc2s1	TGFb SMAD3 inh 17.8µM (no result: HTT aggregate, HTT cytoprotect, ATXN2 expr inh, ATXN viability)
CN1CCC(Nc2ncc3ncnc(Nc4ccc(F)c(Cl)c4)c3n2)CC1	HTT aggregate inconclusive, ATXN2 expr inh 28.2µM, ATXN viability inconclusive (no result: TGFb SMAD3 inh, HepG2 tox)
N=c1c2c(-c3ccccc3)c(-c3ccccc3)n(Cc3ccco3)c2ncn1Cc1ccco1	HTT aggregate 11µM, ATXN2 expr inh inconclusive, ATXN viability inconclusive
CCCCCCn1c(=O)c2c(ncn2C)n(C)c1=O	none (no result: HTT aggregate, HTT cytoprotect, TGFb SMAD3 inh, HepG2 tox)
